According to PubChem BioAssay (NCI):
The panel holds about 83,000 compounds, 20% with a hit somewhere; the sample as a whole holds those more often.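 Results are percent growth after 48 hours of single-concentration exposure. 100 means growth as in untreated cells, lower positive values show inhibition; negative values down to -100 show cell death.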 Values without a mark were called inactive. Active and inactive are the calls of the source. Rule for the calls: active = growth percent below 10; inactive = the rest.

Columns and labels:
Experiment in all cases: NCI-60 one-dose screen, 48 h (100 = growth as untreated, 0 = no growth, -100 = all killed)
SK-MEL-2 melanoma = settings: 10 µM unless noted
SN12C renal = settings: 10 µM unless noted
UO-31 renal = settings: 10 µM unless noted
TK-10 renal = settings: 10 µM unless noted
ACHN renal = settings: 10 µM unless noted
CAKI-1 renal = settings: 10 µM unless noted
A498 renal = settings: 10 µM unless noted
CCRF-CEM leukemia = settings: 10 µM
MOLT-4 leukemia = settings: 10 µM unless noted
SR leukemia = settings: 10 µM unless noted
RPMI-8226 leukemia = settings: 10 µM unless noted
OVCAR-8 ovarian = settings: 10 µM unless noted
OVCAR-5 ovarian = settings: 10 µM unless noted
OVCAR-4 ovarian = settings: 10 µM unless noted
SK-OV-3 ovarian = settings: 10 µM unless noted
IGROV1 ovarian = settings: 10 µM unless noted
OVCAR-3 ovarian = settings: 10 µM unless noted
HS 578T breast = settings: 10 µM unless noted
NCI/ADR-RES ovarian = settings: 10 µM unless noted
EKVX NSCLC = settings: 10 µM

| Structure (SMILES) | growth (SK-MEL-2 melanoma) | growth (SN12C renal) | growth (UO-31 renal) | growth (TK-10 renal) | growth (ACHN renal) | growth (CAKI-1 renal) | growth (A498 renal) | growth (CCRF-CEM leukemia) | growth (MOLT-4 leukemia) | growth (SR leukemia) | growth (RPMI-8226 leukemia) | growth (OVCAR-8 ovarian) | growth (OVCAR-5 ovarian) | growth (OVCAR-4 ovarian) | growth (SK-OV-3 ovarian) | growth (IGROV1 ovarian) | growth (OVCAR-3 ovarian) | growth (HS 578T breast) | growth (NCI/ADR-RES ovarian) | growth (EKVX NSCLC) |
| --- | --- | --- | --- | --- | --- | --- | --- | --- | --- | --- | --- | --- | --- | --- | --- | --- | --- | --- | --- | --- |
| COC(=O)c1ccc2[nH]c(O)c(C(=Nc3ccc(N(C)C(=O)CN4CCN(C)CC4)cc3)c3ccc(CCO)cc3)c2c1 | 34.9% | 27.8% | 72.2% | 65.2% | 74.1% | 33.1% | 45.6% | 15.5% | 21.4% | 6.7% (active) | 30.8% | 64.5% | 80.6% | 56.6% | 39.7% | 16.5% | 52.5% | 23.9% | 104% |  |
| Cc1sc(NC(=O)c2ccc(C(C)(C)C)cc2)c(C(=O)O)c1C | 103% |  | 89.9% | 68.4% | 38.8% | 41.9% | 78.6% | 48.7% | 50.3% | 62.8% | 47.2% | 56.5% | 94% |  | 103% | 70.9% | 71.7% |  | 58.9% | 51.1% |
| COc1ccc2c(c1)/C(=C/c1c(-c3cc(OC)c(OC)c(OC)c3)nc3sccn13)C(=O)N2 | 98.6% | 105% | 77.8% | 102% | 100% | 67.3% | 65.3% | -43.3% (active) | -61.2% (active) | -41.1% (active) | 60.7% | 105% | 85.2% | 95.8% | 106% | 29.2% | 99.5% | 85.7% | 98.9% |  |
| C=C(NC(=O)[C@H](C(C)C)N(C)c1cccc2[nH]ccc12)C(=O)OC | 104% | 101% | 80.1% |  | 101% | 92.6% | 94.4% | 87.1% | 107% |  | 6.33% (active) | 102% | 101% | 103% | 101% | 111% | 103% | 102% | 108% | 93.8% |
| CC(=O)OC1/C=C\CC/C=C\C1 (centres undefined) | 109% | 95.8% | 93.5% | 124% | 96.3% | 99.2% | 86.9% | 103% | 116% | 104% | 101% | 98.8% | 97.4% | 107% | 105% | 110% | 115% | 101% | 122% |  |
| CC[n+]1c(C)ccc2cc(C)ccc21 | 106% | 96.8% |  | 98.1% | 106% | 113% | 96.7% | 98% | 89.9% | 94.4% | 101% | 88.4% | 109% | 106% | 97.8% | 104% | 104% | 112% | 104% | 72.6% |
| COc1cc2cc3cc4cc(OC)c(OC)cc4c(C)[n+]3cc2cc1OC (tested in a mixture with another compound) | 69.5% | 85.7% | 59.6% |  | 95.2% |  | 93.6% | 51.8% | 40.1% |  | 43% | 76.2% | 104% | 83.8% | 107% |  | 65.9% | 90.1% | 93.1% | 60.8% |
| CCCCCN1CCN(C(CC(=O)c2ccccc2)C(=O)c2ccccc2)CC1 (centres undefined) | 104% |  | 95% | 99.9% | 106% | 81.6% |  | -14.7% (active) | 27.9% | 0.154% (active) | 12.6% | 101% | 110% | 107% | 102% | 57.8% | 55.3% |  | 99% | 110% |
| COc1ccc(/C=C/C(=O)/C=C/c2cc3ccccc3[nH]c2=O)cc1 | 95.9% | 66.5% | 94.4% | 118% | 84.1% | 98.2% | 100% | 8.49% (active) | 19.4% | -2.08% (active) | -22% (active) | -11.8% (active) | 125% | 74.5% | 88.8% | 130% | 32% | 102% | 92.5% |  |
| CCCCCC(=C/c1ccccc1)/C=N/N=C(N)N | -55.7% (active) |  | -53.2% (active) | 72.9% | 1.62% (active) |  |  | 15.7% | 8.92% (active) | -2.56% (active) |  |  | 58.8% | 31.7% | 76.9% | -63.3% (active) |  |  | 41.7% | 46.1% |
| Cn1c2c(cc(S(=O)(=O)c3ccccc3)c1=O)CCc1c-2cnn1-c1ccc(Cl)cc1 | -9.09% (active) |  | -14.2% (active) | 34.6% | 6.4% (active) |  | -14.5% (active) | 98.2% | 57.5% | 52% | 49.3% | -48.4% (active) | 26.2% | -9.94% (active) | 1.98% (active) | 50.6% | 56.4% | -10.1% (active) | 39.3% | 5.95% (active) |
| COc1ccc(OC)c(Cn2cc3c(c2-c2ccccc2)CCc2cnoc2-3)c1 | 74.2% | 73% | 59% | 86.1% | 65.3% | 28.9% | 53.8% | 48.7% | 47% | 22% | 61.1% | 79% | 90.8% | 77.6% | 48.2% | 44.7% | 17.9% | 59.3% | 20.5% |  |
| CCCCCSc1ccc2nc(NC(=O)OCC)sc2c1 | 45.5% | 52.5% | 38.3% | 49.7% | 39.7% | 27.6% | -0.27% (active) | 12.4% | 26.5% | 34.9% | 12.8% | 43.6% | 64.3% | 28.7% | 39.1% | 46.2% | -7.09% (active) | 14.1% | 11.9% |  |
| Cc1ccc(C(=O)NN)cc1 | 119% |  | 104% | 110% | 115% |  |  | 99.5% | 93% | 80.3% |  |  | 116% | 98.2% | 110% | 124% |  |  | 103% | 97.1% |
| COc1cc2ncnc(Nc3ccc4c(cnn4C(=O)Nc4ccccc4)c3)c2cc1OC | 103% | 82.1% | 65.3% | 72.3% | 94.2% | 76.9% | 65.1% | 31.6% | 80.8% | 1.84% (active) | 70.5% | 103% | 105% | 88.5% | 110% | 80.7% | 95.7% | 102% | 100% |  |
| CCCCCCNC(=O)Oc1ccc(/C(=C(/C)Cc2ccc(OC)cc2)c2ccc(OCCN(C)C)cc2)cc1 | 111% | 60.3% | 38.9% |  | 64.2% |  |  | 48.2% | 30.7% |  | 28.8% | 69.9% | 90.3% | 76.8% | 83.4% | 74.4% | 81.3% | 45.9% | 78.3% | 78.1% |
| O=C(Nc1ccc(Cl)cn1)C1(c2ccccc2)CCCCC1 | 116% | 106% | 181% | 126% | 112% | 120% | 141% | 14.1% | 63.3% | -14.5% (active) | 93% | 113% | 102% | 91.6% | 117% | 534% | 118% | 107% | 125% |  |
| CCOc1ccc(N(C)c2ccc(/C=C/C3=[N+](C)c4ccccc4C3(C)C)cc2)cc1 | -45.9% (active) | 2.99% (active) | 3.71% (active) | -16.1% (active) | -95.9% (active) | -2.85% (active) | 42.6% |  | -25.4% (active) | -26.7% (active) | -20.3% (active) | -15.8% (active) | 40.1% | 37.1% | 16.9% | 1.79% (active) | -72.9% (active) | 41.7% | 72.9% |  |
| COC(=O)[C@H](Cc1cn(C)cn1)NC(=O)[C@H](CC(=O)OCc1ccccc1)NC(=O)Nc1cc(C(F)(F)F)cc(C(F)(F)F)c1 | -92.6% [100 µM] (active) | -91.1% [100 µM] (active) | -96.3% [100 µM] (active) | -97.5% [100 µM] (active) | -98.6% [100 µM] (active) | -91.9% [100 µM] (active) | -92.3% [100 µM] (active) |  | -62.8% [100 µM] (active) | -46.4% [100 µM] (active) | -65.4% [100 µM] (active) | -77.4% [100 µM] (active) | -93.2% [100 µM] (active) | -78% [100 µM] (active) | -100% [100 µM] (active) | -82.4% [100 µM] (active) | -99% [100 µM] (active) |  | -28.4% [100 µM] (active) |  |
